About 1,300 (0.68%) of roughly 190,000 compounds were called active. Rule as the data show it: active = inhibition above about 50%; inactive = the rest. The full list was thinned out, with actives kept by preference.

The term inhibition denotes the relative decrease from the control value, in per cent.

Mannose-6-phosphate isomerase (Homo sapiens), sequence (P34949 whole entry, looked up): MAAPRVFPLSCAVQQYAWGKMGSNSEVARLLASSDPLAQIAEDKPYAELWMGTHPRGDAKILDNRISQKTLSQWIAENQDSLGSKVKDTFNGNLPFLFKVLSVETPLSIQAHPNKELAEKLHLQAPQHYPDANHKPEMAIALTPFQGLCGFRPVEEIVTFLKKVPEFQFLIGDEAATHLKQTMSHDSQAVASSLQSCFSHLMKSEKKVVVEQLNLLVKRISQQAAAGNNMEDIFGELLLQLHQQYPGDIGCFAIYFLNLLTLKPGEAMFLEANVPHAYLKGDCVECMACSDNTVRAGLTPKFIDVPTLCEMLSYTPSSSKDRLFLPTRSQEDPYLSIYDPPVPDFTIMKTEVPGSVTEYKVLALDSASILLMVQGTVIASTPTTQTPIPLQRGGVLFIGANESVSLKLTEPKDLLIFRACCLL

The test addresses Mannose-6-phosphate isomerase (Homo sapiens) (UniProt P34949). Briefly: human PMI inhibitors, high substrate, primary screen, biochemical, fluorescence intensity, high mannose 6-phosphate (AID 1220). The conditions noted are these: recombinant PMI enzyme, coupled fluorescence intensity; at 20 µM; active compounds read high.
Regarding `Fc1ccccc1COc1ccc2ccccc2c1CNc1nn[nH]n1`, the inhibition was -1.6% (inactive).

Take `CC(C)c1cc(NC(=O)c2ccccc2)cc(C(C)C)c1O`: the inhibition is 8.4% (inactive).

On to `CCCN1CCN(CCCNC(=O)CCNC(=O)Cn2ccc3ccccc3c2=O)CC1`, for which the inhibition is -3.5% (inactive).

Consider `COc1cccc2c(=O)cc(C)n(CC(=O)Nc3ccccc3C)c12`, for which the inhibition was -2.8% (inactive).

Consider `COCc1nnc(NC(=O)c2ccccc2[N+](=O)[O-])s1`, for which the inhibition is -1.2% (inactive).

Turning to `O=C1ON=C(c2ccccc2)/C1=C/c1ccc(-c2ccccc2[N+](=O)[O-])o1`, the inhibition was -11% (inactive).

As for `[O-][n+]1ccc(C2CC2)cc1`, the inhibition is 7.7% (inactive).

`CC(=O)Oc1ccc2c(C)cc(=O)oc2c1`: the inhibition is 2% (inactive).

For `CC1OC(Nc2cccc3ccccc23)C(O)C(O)C1O` (stereo not given), the inhibition was 60.5% (active).

Take `O=C1c2ccccc2C(=O)N1Cc1nc(-c2ccccc2)no1`: the inhibition is -1.3% (inactive).

As to `CC1(C)CC2CC(C)(CN2CC(=O)C(C#N)c2ccccc2)C1` (stereo not given), the inhibition is -41% (inactive).

Regarding `COC(=O)/C(=C1/Oc2ccc(C)cc2S1)C(F)(F)F`, the inhibition was 1.2% (inactive).

Turning to `CC1=CC(=O)c2ccccc2C1=O`, the inhibition was -13.3% (inactive).

Take `CC(C)(C)NC(=O)NC(=O)CN1CCN(c2ccccc2)CC1`: the inhibition is -4.3% (inactive).

For the compound `Cc1cc(C)c2c(N)c(C(=O)NNC(=O)c3ccccc3)sc2n1`, the inhibition was 2.3% (inactive).

Consider `CCOC(=O)c1nn(-c2ccc(C)c(C)c2)c(=O)c2c(N)scc12`, for which the inhibition is 54.4% (active).

Take `CCC(=O)NC(c1cccs1)c1cc([N+](=O)[O-])c2cccnc2c1O` (stereo not given): the inhibition was 43.9% (inactive).

Take `COc1ccc(-c2ccc(/C=N/N3C(=O)C4C5C=CC(C6CC56)C4C3=O)o2)c([N+](=O)[O-])c1` (stereo not given): the inhibition is 42.2% (inactive).

As for `CC(/C=N/NC(=O)CSc1nc2ccccc2n1C)=C\c1ccco1`, the inhibition was 58.6% (active).

Consider `O=C1C2C3C=CC(CC3)C2C(=O)N1/N=C/c1ccccc1O` (stereo not given), for which the inhibition was -0.9% (inactive).

With `Cc1cc(C)c2ccc(N)nc2c1O`, the inhibition is 26% (inactive).

Regarding `CCOc1ccccc1-c1c2cc(O)c(=O)cc-2oc2cc(O)c(O)cc12`, the inhibition was 42% (inactive).

Turning to `Cc1c2cc(O)c(=O)cc-2oc2cc(O)c(O)cc12`, the inhibition was 28.8% (inactive).

As for `OCCNC(=S)Nc1ccc(Oc2ccccc2)cc1`, the inhibition was 2.2% (inactive).

For `CC(C)(C)c1ccc(NC(=O)CNC2CCCc3ccccc32)cc1` (stereo not given), the inhibition was -3.2% (inactive).

Turning to `C/C(=C\C=C(C#N)C#N)c1cc(C#N)c(N)o1`, the inhibition was 70.9% (active).

As to `CCOC(=O)c1cc(CC)sc1/N=C/C1=C(O)CCCC1=O`, the inhibition was 14.3% (inactive).

As for `Cc1nnc(SCC(=O)NC2CCCCC2)n(N)c1=O`, the inhibition is -2.5% (inactive).

Turning to `Cc1cc(C)n2c(SCc3ccc(Cl)cc3Cl)nnc2n1`, the inhibition was -3.9% (inactive).

Take `N#Cc1cnc2c(-c3ccccc3)c(-c3ccccc3)nn2c1N`: the inhibition is 15.3% (inactive).

As to `O=C(Oc1c(CN2CCOCC2)cc(Cl)c2cccnc12)c1cccs1`, the inhibition was 56.4% (active).

On to `CC1CCN(c2c(NCC3CCC(C(=O)NCCc4ccccc4)CC3)c(=O)c2=O)CC1` (stereo not given), for which the inhibition is 1.2% (inactive).

For `O=C(Nc1ccc(N2CCOCC2)c2nonc12)C1CCCC1`, the inhibition was 44.8% (inactive).

As to `COCCN1C(=O)c2oc3ccccc3c(=O)c2C1c1ccc(O)c(OC)c1` (stereo not given), the inhibition was 0.7% (inactive).

As to `CN(c1ccc(OCC(=O)Nc2nc(-c3ccccc3)cs2)cc1)S(=O)(=O)c1ccc(F)cc1`, the inhibition is 8.4% (inactive).

Regarding `CC1(C)CC(=O)C(C=Nc2ccc(NC3=C(C#N)C(=O)CC(C)(C)C3)cc2)=C(O)C1`, the inhibition is 60.4% (active).

Take `O=C(N/N=C\c1ccc(-c2ccccc2[N+](=O)[O-])o1)C1COc2cc3ccccc3cc2O1` (stereo not given): the inhibition is 65.2% (active).

On to `COc1ccccc1N=c1c2c([N+](=O)[O-])cc([N+](=O)[O-])cc2n(O)n1-c1ccccc1OC`, for which the inhibition is -1.7% (inactive).

For `Cc1ccc(NC(=S)NC2CCN(Cc3ccccc3)CC2)cc1`, the inhibition is 8.2% (inactive).

In the case of `Cc1ccc2cc(CN(Cc3cccs3)Cc3nnnn3CC3CCCO3)c(=O)[nH]c2c1C` (stereo not given), the inhibition is 0.6% (inactive).

Take `O=S(=O)(c1ccc2c(c1)oc1ccccc12)N1CCOCC1`: the inhibition was 3.7% (inactive).

For the compound `Cc1ccc2c(c1)NC(=O)C(CC(=O)NCCCN1CCN(c3cc(C)ccc3C)CC1)O2` (stereo not given), the inhibition was 9.9% (inactive).

Regarding `O=C(Nc1cccn(Cc2c(F)cccc2Cl)c1=O)NC1CCCCC1`, the inhibition was 17.3% (inactive).

Regarding `CCCC1=[N+](CC(C)=O)CCn2c(C)ccc21`, the inhibition is -7.3% (inactive).

For `CC1=C(C(=O)OCC2CCCO2)C(c2coc3ccccc3c2=O)C2=C(CC(C)(C)CC2=O)N1` (stereo not given), the inhibition is -4.3% (inactive).

Consider `O=C(CCNC(=O)Cn1ccc2ccccc2c1=O)NCCCN1CCN(c2ccc(F)cc2)CC1`, for which the inhibition was -5.7% (inactive).

Turning to `Cc1nc2c([N+](=O)[O-])c(C)c(C)cc2[nH]1`, the inhibition was 4.2% (inactive).

For the compound `CCOc1ccc(C(C)NC(=O)CCC(=O)O)cc1` (stereo not given), the inhibition is 1.9% (inactive).

For `COc1ccc2nc(N3CCCC3)c(C#N)cc2c1`, the inhibition was -5.8% (inactive).

Regarding `COC1=C(OC)C(=O)C(CCCCCCCCCCO)=C(C)C1=O`, the inhibition is 78.2% (active).

On to `CCN(CC)c1ccc(C=Nc2ccccc2C)c(O)c1`, for which the inhibition is 66.6% (active).

On to `NC(=S)Nc1cc2ccccc2c2ccccc12`, for which the inhibition is 65.4% (active).

As for `COc1ccccc1NC(=S)NNC(=S)Nc1ccc(OC(F)F)cc1`, the inhibition is 5.4% (inactive).

Regarding `CCCN(Cc1cc2ccc(C)cc2[nH]c1=O)C(=O)c1ccccn1`, the inhibition is 11% (inactive).

As for `CC(NC(=O)COC(=O)CC(c1ccccc1)c1ccccc1)c1ccccc1` (stereo not given), the inhibition is 7.9% (inactive).

Regarding `COc1cc(Sc2ccc(C)cc2)c(OC)cc1N`, the inhibition is 67.2% (active).

Take `CCC(=O)N1CCc2cc(S(=O)(=O)NC(Cc3ccccc3)C(=O)NC3CCCCC3)ccc21` (stereo not given): the inhibition is -11.2% (inactive).

Consider `COc1ccc(CC(=O)Nc2ccccc2N2CCOCC2)cc1OC`, for which the inhibition was -2.2% (inactive).

On to `O=C1c2ccccc2-c2onc3ccc(N4CCCC4)c1c23`, for which the inhibition is 62.6% (active).

In the case of `Cc1cc(N2CCOCC2)nc2ccc(NC(=O)C3CCC(C)CC3)cc12` (stereo not given), the inhibition was 0.8% (inactive).

With `O=C(NC1CCN(S(=O)(=O)c2ccccc2)CC1)C1CCCCC1`, the inhibition is 7.7% (inactive).

For `COc1cc(C)nc(N2CCC(C(=O)NC3CCCCC3)CC2)n1`, the inhibition is 3.7% (inactive).

As to `COC(=O)N/N=C/c1cc(Br)ccc1O`, the inhibition is 13.6% (inactive).

With `CC1(C)CC(=O)C(C=Nc2ccc(O)cc2)=C(O)C1`, the inhibition is 21.8% (inactive).

Take `COc1cc([N+](=O)[O-])ccc1NC(=O)CCCOc1cccc(C)c1C`: the inhibition is 9.2% (inactive).

Consider `CCNC(=S)Nc1cc(OCC)c(NC(=O)c2ccco2)cc1OCC`, for which the inhibition is 52.8% (active).

For the compound `COc1ccccc1-c1nnc(NC(=O)C(C)Sc2nncn2C)s1` (stereo not given), the inhibition was -2.2% (inactive).

As to `Cc1nc2ccc(NC(=S)N3CCOCC3)cc2nc1C`, the inhibition is 45.1% (inactive).

As for `CCCCOc1ccc(Nc2nc(C)cc(C)c2C#N)cc1`, the inhibition was 6.1% (inactive).

Regarding `Oc1ccc(NCc2ccccc2OCc2ccccc2F)cc1`, the inhibition is 25% (inactive).

Consider `COc1cc(C(=O)O/N=C2\C=CC(=O)C=C2C)cc(OC)c1OC`, for which the inhibition was 64.7% (active).

As for `CC/C(=N\Nc1ccccc1[N+](=O)[O-])c1ccc(O)cc1`, the inhibition is -0.4% (inactive).

Regarding `CC(CC(=O)O)Nc1ccccc1O` (stereo not given), the inhibition is 49.3% (inactive).

As to `Fc1ccccc1CNc1cc(Cl)cc(Cl)c1`, the inhibition was 5.3% (inactive).

Take `N#CCSc1nc2sc3c(c2c(=O)n1C1CCCCC1)CCCC3`: the inhibition was 52.4% (active).

With `Cn1c(CNc2nc3ccccc3n2C)nc2ccccc21`, the inhibition was 3.4% (inactive).

`O=S(=O)(Nc1cccc2[nH]ncc12)c1cccs1`: the inhibition is 5.1% (inactive).

As for `COc1ccc2c(c1)C1=NN(/C(C)=C\C(C)=O)C(c3ccccc3)C1CC2` (stereo not given), the inhibition was 47.7% (inactive).

`CCOc1cc(N2CCCC2)ccc1[N+](=O)[O-]`: the inhibition was 53.4% (active).

Take `CCN(Cc1cc(=O)n2ccsc2n1)Cc1nc2ccccc2c(=O)[nH]1`: the inhibition was -3.9% (inactive).

With `Cc1ccc2[nH]c(=O)c(-c3nc4c(C)cccn4c3NCc3ccco3)cc2c1`, the inhibition was 55.2% (active).

As for `Cc1ccc(/C=N/Nc2nc(N3CCOCC3)nc(N3CCOCC3)n2)o1`, the inhibition is -10.9% (inactive).

In the case of `O=C(c1ccc(Cl)cc1Cl)N1CCC(c2nc3c(nnn3Cc3ccco3)c(=O)[nH]2)CC1`, the inhibition is 14.6% (inactive).

Take `O=C(CN1CCSCC1)N/N=C/c1ccc(F)c(F)c1`: the inhibition is -7.6% (inactive).

For the compound `COc1ccc(/C=N/OCC(=O)Nc2ccc3c(c2)OCO3)c(OC)c1`, the inhibition is 10.9% (inactive).

Regarding `COc1ccc(C(=O)OCC(=O)c2ccc(C3CCCCC3)cc2)cc1`, the inhibition was 9.2% (inactive).

On to `COC1(NS(=O)(=O)c2ccc(Br)cc2)C(C)=CC(=O)C=C1C`, for which the inhibition was 55.3% (active).

As for `CCOc1cc2[nH]c(=S)n(C3CC3)c(=O)c2cc1OCC`, the inhibition was 2.9% (inactive).

For the compound `COc1cccc(C(c2sc3nc(C)nn3c2O)N2CCc3ccccc3C2)c1` (stereo not given), the inhibition was 42.6% (inactive).

In the case of `Cc1csc(NC(=O)c2ccccc2[N+](=O)[O-])n1`, the inhibition is -6.4% (inactive).

On to `COc1ccc(C(=O)N2CCCC2)cc1S(=O)(=O)N1CCC(C)CC1`, for which the inhibition was 5.6% (inactive).

With `N#CCSc1nnc(C2CCCCC2)n1-c1ccccc1`, the inhibition is 11.9% (inactive).

With `CCOC(=O)c1cc2c(ccn2C)n1CC(=O)N1CCCC(C)C1` (stereo not given), the inhibition was 7.2% (inactive).

In the case of `Cc1ccnc(N2C3CCC2CC(O)(c2ccccc2)C3)n1` (stereo not given), the inhibition is -10.5% (inactive).

As for `CCOC(=O)c1nn(-c2ccccc2F)c2nc(-c3ccco3)c(C#N)c(=O)n12`, the inhibition is -13.6% (inactive).

In the case of `CCOC(=O)CC(NS(=O)(=O)c1ccc(OC)c(C)c1)c1cccc([N+](=O)[O-])c1` (stereo not given), the inhibition is 12.1% (inactive).

For the compound `Cc1ccc(N)cc1-n1c(C)ccc1C`, the inhibition was 27.5% (inactive).

As for `Cc1ccc(/C=C/C(=O)Nc2ccc(N(C)C)cc2)o1`, the inhibition is 27.9% (inactive).

As to `CC(C)OC(=O)CN1C(=O)S/C(=C/c2ccc(N3CCCCC3)o2)C1=O`, the inhibition is 25% (inactive).

For `O=C(Cc1c[nH]c2ccccc12)NCc1ccccc1F`, the inhibition was 7.1% (inactive).

These data come from PubChem BioAssay AID1220 (Sanford-Burnham Center for Chemical Genomics, 2008).
